Test [1] has as its target D(1A) dopamine receptor (Homo sapiens) (UniProt P21728). Nature of the test: NVS_GPCR_hDRD1: NovaScreen (NVS) G Protein-Coupled Receptor Assay for human Dopamine Receptor D1 (DRD1) (AID 2283269). In a few lines:
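Radioligand displacement binding on membranes/protein extracted from HEK293 expressing human D1, cell-free; read 1 h after dosing by filter-based scintillation counting. Primary screen in duplicate at 25 uM, actives followed up in concentration series; signal loss versus DMSO baseline.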

Test [2] deals with Estrogen receptor (Homo sapiens) (UniProt P03372). Nature of the test: OT_ER_ERaERa_1440: Odyssey Thera (OT) 24-hour HEK293T Protein-Complementation Assay for Estrogen Receptor-alpha/-alpha Homodimer (AID 2283349).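 Also: hits raise fluorescence above DMSO for agonists and antagonists alike.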 In outline:
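Cells (HEK293T) carrying the fragment-tagged ERα LBD (aa 310-547) pair are treated with chemical for 24 hours. Nuclear and/or cytoplasmic fluorescence is then quantified on a laser scanning cytometer. Activity is scored as signal gain against DMSO.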

Test [3] shares this target. Nature of the test: OT_ER_ERaERa_0480: Odyssey Thera (OT) 8-hour HEK293T Protein-Complementation Assay for Estrogen Receptor-alpha/-alpha Homodimer (AID 2283351).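 Also: rise in fluorescence from reassembled reporter fragments on ERα LBD homodimer in nucleus or whole cell.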 In a few lines: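 Cells were treated for 8 hours, then imaged on a laser scanning plate cytometer. Complementation of reporter fragments fused to the human ERα ligand-binding domain (residues 310-547) in HEK293T gave fluorescence, and gain of signal over vehicle was fitted.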

Test [4] has as its target Estrogen receptor (Homo sapiens) + Estrogen receptor beta (Homo sapiens) (UniProt P03372+Q92731). Nature of the test: OT_ER_ERaERb_0480: Odyssey Thera (OT) 8-hour HEK293T Protein-Complementation Assay for Estrogen Receptor-alpha/-beta Heterodimer (AID 2283352). In a few lines:
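Increase in mean fluorescence intensity, measured by laser scanning plate cytometry, reported ER-alpha/ER-beta LBD complementation in HEK293T cells after 8 h chemical exposure. DMSO served as baseline; basal signal is low, punctate and cytoplasmic.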

Test [5] deals with Sodium channel protein type 1 subunit alpha (Rattus norvegicus) (UniProt P04774). Nature of the test: NVS_IC_rNaCh_site2: NovaScreen (NVS) Ion Channel Assay for rat Sodium Channel, Site 2 (NaCh) (AID 2283322).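 Also: hit means loss of radioligand binding signal relative to DMSO so AC50 marks displacement.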 In outline: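 Initial duplicate single-point testing at 25 uM, followed by concentration-response runs for actives. Binding of radioligand to rat forebrain membranes quantified after 1 h via filter-based radiodetection.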

Test [6] concerns the target bovine Estrogen Receptor (ER), ESR1 (gene 407238) (UniProt P49884). Put plainly: NVS_NR_bER: NovaScreen (NVS) Nuclear Receptor Binding Assay for bovine Estrogen Receptor (ER) (AID 2283345).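 Also: actives lower the bound radioligand count which means they displace the ER ligand.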 In outline:
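Cell-free radioligand binding with bovine uterine membrane extracts, read 18 hours after dosing by scintillation counting. Loss of signal versus DMSO baseline indicates displacement. Primary screen run in duplicate at 25 uM, actives followed in concentration series.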

Test [7] deals with Estrogen receptor (Homo sapiens) (UniProt P03372). Put plainly: NVS_NR_hER: NovaScreen (NVS) Nuclear Receptor Binding Assay for human Estrogen Receptor (ER) (AID 2283348). In outline:
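MCF7-derived receptor extract, radiolabelled ligand, competitive displacement. Read: scintillation counts at 18 h. DMSO = negative control/baseline. Primary 25 uM duplicate; follow-up concentration–response.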

Test [8] deals with human Neurokinin, NK2 Receptor, TACR2 (gene 6865) (UniProt P21452). Nature of the test: NVS_GPCR_hNK2: NovaScreen (NVS) G Protein-Coupled Receptor Assay for human Neurokinin, NK2 Receptor (AID 2283278).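 Also: actives reduce bound radioligand signal relative to DMSO baseline.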 In outline: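 Radioligand binding on membranes from CHO cells expressing receptor, filter-based scintillation read 4 h after dosing. Initial duplicate screen at 25 uM, actives in concentration series; loss of signal versus DMSO.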

Test [9] deals with rat Adrenergic Receptor, Alpha 2 (Adra2), Non-selective Binding, Adra2a (gene 25083) (UniProt P22909). Put plainly: NVS_GPCR_rAdra2_NonSelective: NovaScreen (NVS) G Protein-Coupled Receptor Assay for rat Adrenergic Receptor, Alpha 2 (Adra2), Non-selective Binding (AID 2283299). In a few lines:
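Filter-based scintillation counting of radioligand binding to rat cortical membrane receptors, measured 1.25 hours post-dosing; loss of signal versus DMSO indicates displacement. Initial single-concentration duplicate at 25 uM, then concentration series.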

A short description of test [10]: NVS_IC_rCaBTZCHL: NovaScreen (NVS) Ion Channel Assay for Calcium Channel, Type L, Benzothiazepine Site (CaBTZCHL) (AID 2283337). In a few lines: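 Test chemicals were added to rat cortical membranes and incubated 1.5 h with a tritiated or iodinated radioligand for the benzothiazepine site. Bound ligand was separated by filtration and counted. Actives from the 25 uM duplicate screen were retested in concentration series.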

Test [11] addresses human Peripheral-type Benzodiazepine Receptor (PBR), TSPO (gene 706) (UniProt P30536). Nature of the test: NVS_MP_hPBR: NovaScreen (NVS) Membrane Protein Assay for human Peripheral-type Benzodiazepine Receptor (PBR) (AID 2283331).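 Also: hits reduce radioligand binding relative to DMSO baseline.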 In outline: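 Cell-free radioligand displacement, human colonic membranes, 1 h exposure. Filter radiodetection read-out. Single-concentration duplicates (25 uM), then concentration-response for actives; DMSO negative control.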

Test [12] deals with rat Peripheral-type Benzodiazepine Receptor (PBR), Tspo (gene 24230) (UniProt P16257). Nature of the test: NVS_MP_rPBR: NovaScreen (NVS) Membrane Protein Assay for rat Peripheral-type Benzodiazepine Receptor (PBR) (AID 2283335). In a few lines: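 Competitive displacement of specific radioligand from rat kidney membrane PBR, read by filtration and scintillation after 1 h. Compounds first tested at 25 uM in duplicate, then in concentration series; signal loss relative to DMSO.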
Sequence of rat Peripheral-type Benzodiazepine Receptor (PBR), Tspo (gene 24230) (P16257 whole entry, looked up): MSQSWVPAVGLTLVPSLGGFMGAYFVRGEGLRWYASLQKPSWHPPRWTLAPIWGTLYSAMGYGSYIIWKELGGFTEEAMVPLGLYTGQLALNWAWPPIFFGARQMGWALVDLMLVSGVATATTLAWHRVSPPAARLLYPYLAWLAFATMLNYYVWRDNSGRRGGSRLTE

Test [13] addresses human Opioid Receptor Mu (Opiate Mu), OPRM1 (gene 4988) (UniProt P35372). Put plainly: NVS_GPCR_hOpiate_mu: NovaScreen (NVS) G Protein-Coupled Receptor Assay for human Opioid Receptor Mu (Opiate Mu) (AID 2283290).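 Also: hits lower bound tracer signal versus DMSO meaning displacement of the ligand.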 In a few lines:
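Radioligand displacement binding on membranes from CHO cells expressing the receptor, 2.5 h after dosing, filter-based scintillation counting; loss of signal vs DMSO baseline. Screened in duplicate at 25 uM, actives then run in concentration series.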

In test [14] the target is rat Thyrotropin Releasing Hormone Receptor (TRH), Trhr (gene 25570) (UniProt Q01717). Put plainly: NVS_GPCR_rTRH: NovaScreen (NVS) G Protein-Coupled Receptor Assay for rat Thyrotropin Releasing Hormone Receptor (TRH) (AID 2283329).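 Also: hit means lower bound tracer signal versus DMSO baseline.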 In outline:
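Rat forebrain membranes; radioligand displacement at TRH receptor by filter-based scintillation counting, read 4 h after dosing. Duplicate single-point screen at 25 uM, actives rerun in concentration series; loss of signal relative to DMSO.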

For test [15], the target named is chimpanzee Androgen Receptor (AR), AR (gene 747460) (UniProt O97775). Nature of the test: NVS_NR_cAR: NovaScreen (NVS) Nuclear Receptor Binding Assay for chimpanzee Androgen Receptor (AR) (AID 2283346).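 Also: radioligand displacement from AR measured by scintillation counting in a cell-free assay; a loss of bound radioligand signal versus DMSO counts as binding.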 In outline:
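Radioligand binding to chimpanzee AR expressed in Sf9/Sf21 cells, cell-free, measured 72 h after dosing by lysate-based scintillation counting. Loss of signal vs DMSO; initial duplicate screen at 25 uM, actives retested in concentration series.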

The results in this text go back to PubChem BioAssay (EPA / NIEHS).

Molecules are shown by their SMILES. Several values for one entry are separate records, joined by “and”; a condition that tells them apart may be missing. Equal entries are not always repeated. Records with an inconclusive call do not appear. More than one record can exist for a structure, and the calls need not agree. Activity calls are given as the source filed them. The calls were made as follows: active = hit-call score of the fitted dose curve at least 0.9, where 1 is the maximum; inconclusive = response in the unintended direction; inactive = score below 0.9.

Sequence of human Peripheral-type Benzodiazepine Receptor (PBR), TSPO (gene 706) (P30536 whole entry, looked up): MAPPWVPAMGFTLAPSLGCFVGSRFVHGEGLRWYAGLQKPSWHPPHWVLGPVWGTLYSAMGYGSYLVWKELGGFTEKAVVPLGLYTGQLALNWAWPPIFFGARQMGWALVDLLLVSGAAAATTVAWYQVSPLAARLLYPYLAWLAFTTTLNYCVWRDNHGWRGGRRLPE
Sequence of Estrogen receptor (Homo sapiens) + Estrogen receptor beta (Homo sapiens) (P03372 whole entry, looked up, the tested form may be a part): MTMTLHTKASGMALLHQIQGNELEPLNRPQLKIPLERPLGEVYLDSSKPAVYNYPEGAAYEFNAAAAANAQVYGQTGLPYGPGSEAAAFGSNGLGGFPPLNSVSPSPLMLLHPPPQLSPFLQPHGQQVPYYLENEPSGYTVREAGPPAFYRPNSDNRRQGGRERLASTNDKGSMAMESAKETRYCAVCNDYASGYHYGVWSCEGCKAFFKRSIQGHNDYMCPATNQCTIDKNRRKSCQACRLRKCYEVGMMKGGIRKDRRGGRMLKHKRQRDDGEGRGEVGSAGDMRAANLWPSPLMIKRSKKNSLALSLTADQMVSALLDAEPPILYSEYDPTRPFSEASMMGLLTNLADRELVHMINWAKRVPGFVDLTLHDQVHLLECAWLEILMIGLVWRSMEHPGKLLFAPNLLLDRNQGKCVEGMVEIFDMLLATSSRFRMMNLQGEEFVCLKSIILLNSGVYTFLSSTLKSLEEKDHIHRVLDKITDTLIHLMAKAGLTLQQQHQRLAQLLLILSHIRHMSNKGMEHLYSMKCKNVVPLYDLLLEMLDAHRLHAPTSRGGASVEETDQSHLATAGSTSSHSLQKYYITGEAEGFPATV
Sequence of Estrogen receptor (Homo sapiens) + Estrogen receptor beta (Homo sapiens) (Q92731 whole entry, looked up, the tested form may be a part): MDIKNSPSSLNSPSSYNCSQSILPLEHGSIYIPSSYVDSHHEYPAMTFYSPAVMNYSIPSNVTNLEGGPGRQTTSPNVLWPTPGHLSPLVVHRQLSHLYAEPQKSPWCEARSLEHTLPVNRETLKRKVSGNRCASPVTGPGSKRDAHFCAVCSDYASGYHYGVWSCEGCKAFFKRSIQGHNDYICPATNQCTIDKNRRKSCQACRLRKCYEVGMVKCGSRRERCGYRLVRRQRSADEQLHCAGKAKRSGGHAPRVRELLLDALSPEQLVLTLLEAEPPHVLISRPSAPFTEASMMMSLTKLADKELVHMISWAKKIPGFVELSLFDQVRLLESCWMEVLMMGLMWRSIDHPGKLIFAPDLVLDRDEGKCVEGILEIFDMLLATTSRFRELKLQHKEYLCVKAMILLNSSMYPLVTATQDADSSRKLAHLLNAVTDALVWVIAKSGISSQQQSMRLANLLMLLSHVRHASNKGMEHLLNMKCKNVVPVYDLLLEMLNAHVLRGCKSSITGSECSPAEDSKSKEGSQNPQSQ
Sequence of Estrogen receptor (Homo sapiens) (P03372 whole entry, looked up, the tested form may be a part): as the sequence (P03372 whole entry, looked up, the tested form may be a part) above
Sequence of rat Thyrotropin Releasing Hormone Receptor (TRH), Trhr (gene 25570) (Q01717 whole entry, looked up): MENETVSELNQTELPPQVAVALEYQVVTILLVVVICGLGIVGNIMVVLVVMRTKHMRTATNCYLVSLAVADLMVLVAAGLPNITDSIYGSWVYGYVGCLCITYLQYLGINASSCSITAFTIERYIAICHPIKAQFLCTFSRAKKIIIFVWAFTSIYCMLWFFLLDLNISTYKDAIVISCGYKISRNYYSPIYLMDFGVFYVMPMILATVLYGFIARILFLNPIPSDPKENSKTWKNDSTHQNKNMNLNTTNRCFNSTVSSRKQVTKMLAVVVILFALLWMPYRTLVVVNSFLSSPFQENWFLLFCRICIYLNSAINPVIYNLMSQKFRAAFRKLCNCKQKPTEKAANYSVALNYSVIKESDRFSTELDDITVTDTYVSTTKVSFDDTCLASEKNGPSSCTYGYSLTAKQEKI
Sequence of bovine Estrogen Receptor (ER), ESR1 (gene 407238) (P49884 whole entry, looked up): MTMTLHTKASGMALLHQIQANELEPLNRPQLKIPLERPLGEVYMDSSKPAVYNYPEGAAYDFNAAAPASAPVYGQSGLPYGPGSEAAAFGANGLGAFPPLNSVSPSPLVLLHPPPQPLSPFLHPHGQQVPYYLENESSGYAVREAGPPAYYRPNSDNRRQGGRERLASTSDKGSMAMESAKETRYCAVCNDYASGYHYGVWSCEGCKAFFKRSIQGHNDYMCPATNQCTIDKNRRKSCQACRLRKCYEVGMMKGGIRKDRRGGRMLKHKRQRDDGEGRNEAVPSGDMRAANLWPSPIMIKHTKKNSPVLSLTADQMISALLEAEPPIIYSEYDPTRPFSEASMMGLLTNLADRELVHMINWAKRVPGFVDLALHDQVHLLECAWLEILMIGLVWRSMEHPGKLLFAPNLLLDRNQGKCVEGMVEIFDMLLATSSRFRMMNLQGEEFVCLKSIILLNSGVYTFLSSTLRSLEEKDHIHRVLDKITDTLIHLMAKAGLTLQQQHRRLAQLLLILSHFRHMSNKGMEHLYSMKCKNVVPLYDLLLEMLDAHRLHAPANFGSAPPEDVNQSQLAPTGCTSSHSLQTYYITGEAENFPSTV
Sequence of chimpanzee Androgen Receptor (AR), AR (gene 747460) (O97775 whole entry, looked up): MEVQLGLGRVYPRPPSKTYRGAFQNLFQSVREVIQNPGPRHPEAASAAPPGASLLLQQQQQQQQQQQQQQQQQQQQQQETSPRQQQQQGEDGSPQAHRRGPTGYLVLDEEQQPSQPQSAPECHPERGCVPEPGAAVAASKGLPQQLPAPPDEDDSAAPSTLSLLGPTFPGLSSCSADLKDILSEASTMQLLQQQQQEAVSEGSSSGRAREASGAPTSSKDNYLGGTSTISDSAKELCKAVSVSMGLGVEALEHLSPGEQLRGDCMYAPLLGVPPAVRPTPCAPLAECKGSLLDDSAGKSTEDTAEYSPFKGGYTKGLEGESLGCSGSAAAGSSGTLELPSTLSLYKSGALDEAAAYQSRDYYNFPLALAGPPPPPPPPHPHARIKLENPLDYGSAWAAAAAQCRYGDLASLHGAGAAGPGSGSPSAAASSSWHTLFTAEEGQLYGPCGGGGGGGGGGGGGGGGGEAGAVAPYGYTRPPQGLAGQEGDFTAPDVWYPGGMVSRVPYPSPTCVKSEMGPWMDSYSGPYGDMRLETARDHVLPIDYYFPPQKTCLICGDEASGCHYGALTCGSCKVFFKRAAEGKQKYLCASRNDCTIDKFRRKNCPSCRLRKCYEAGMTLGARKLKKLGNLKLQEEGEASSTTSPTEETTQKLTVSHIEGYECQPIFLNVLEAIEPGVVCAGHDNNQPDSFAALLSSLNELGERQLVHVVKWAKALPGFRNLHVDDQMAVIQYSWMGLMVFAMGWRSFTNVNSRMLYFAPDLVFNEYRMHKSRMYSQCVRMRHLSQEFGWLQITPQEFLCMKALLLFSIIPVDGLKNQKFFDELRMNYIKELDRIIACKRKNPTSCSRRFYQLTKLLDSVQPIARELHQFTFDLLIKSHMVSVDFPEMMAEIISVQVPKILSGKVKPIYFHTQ
Sequence of human Opioid Receptor Mu (Opiate Mu), OPRM1 (gene 4988) (P35372 whole entry, looked up): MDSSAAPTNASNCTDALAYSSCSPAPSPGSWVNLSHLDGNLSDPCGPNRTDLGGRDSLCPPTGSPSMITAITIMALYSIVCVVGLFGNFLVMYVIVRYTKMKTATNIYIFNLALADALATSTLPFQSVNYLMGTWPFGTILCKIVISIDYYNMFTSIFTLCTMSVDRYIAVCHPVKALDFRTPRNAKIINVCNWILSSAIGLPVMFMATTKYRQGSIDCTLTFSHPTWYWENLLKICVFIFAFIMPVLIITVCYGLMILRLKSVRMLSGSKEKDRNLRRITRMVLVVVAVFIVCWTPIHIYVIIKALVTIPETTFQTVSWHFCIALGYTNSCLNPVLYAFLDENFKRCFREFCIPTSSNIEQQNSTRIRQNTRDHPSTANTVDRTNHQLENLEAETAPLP
Sequence of D(1A) dopamine receptor (Homo sapiens) (P21728 whole entry, looked up): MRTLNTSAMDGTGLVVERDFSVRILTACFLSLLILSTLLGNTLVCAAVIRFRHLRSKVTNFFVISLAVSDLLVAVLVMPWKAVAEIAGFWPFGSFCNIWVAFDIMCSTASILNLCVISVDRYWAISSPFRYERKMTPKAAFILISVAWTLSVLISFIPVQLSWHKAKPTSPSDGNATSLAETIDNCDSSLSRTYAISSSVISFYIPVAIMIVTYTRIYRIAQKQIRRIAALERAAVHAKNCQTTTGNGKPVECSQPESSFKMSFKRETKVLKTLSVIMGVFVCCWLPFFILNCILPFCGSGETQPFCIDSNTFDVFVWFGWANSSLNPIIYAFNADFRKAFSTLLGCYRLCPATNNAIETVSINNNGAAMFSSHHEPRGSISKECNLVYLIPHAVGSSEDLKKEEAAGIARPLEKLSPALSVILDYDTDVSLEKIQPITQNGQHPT

For the compound `CO[Si](OC)(c1ccccc1)c1ccccc1`, the AC50 – broadly, the concentration giving half of the maximal activity seen – in test [1] was 45.6 µM (active).

With `[Co]`, the outcome in test [2], in test [3] and in test [4] was inactive.

`O[Si](c1ccccc1)(c1ccccc1)c1ccccc1`: in [5], the outcome was inactive.

For the compound `C(=C(c1ccccc1)c1ccccc1)c1ccccc1`, the result in test [6] and in test [7] was inactive. Further, the AC50 in test [2] was 43.1 µM (active); in test [3], 5.6 µM (active); in [4] it was 9.47 µM (active).

Take `Oc1ccc(Nc2ccccc2)cc1`: the compound was called inactive in [8], in [9] and in test [10]. Besides, the AC50 in test [6] is 25 µM (active); in [7] it was 8860 nM (active).

Turning to `CC(C)OC(=O)c1ccccc1C(=O)OC(C)C`, the results for the half-maximal activity concentration (AC50) in [11], in [12] and in [3] were 11.5 µM (active), 9.08 µM (active) and 62.8 µM (active), respectively. In addition, in test [2], the outcome was inactive.

On to `CC(Cc1ccc(O)c(O)c1)C(C)Cc1ccc(O)c(O)c1` (configuration not stated), for which the AC50 was 6.77 µM (active) in [12]; 11.1 µM (active) in test [6]; 705 nM (active) in [7]; 11.9 µM (active) in test [2]; 11.9 µM (active) in [3]; 2.42 µM (active) in test [4].

Consider `CC/C=C\CCOC(C)=O`, for which the outcome in test [2], in [3] and in test [4] was inactive.

With `C#C[C@]1(O)CC[C@H]2[C@@H]3CCc4cc(OC)ccc4[C@H]3CC[C@@]21C`, the compound was classed as inactive in test [13], in test [5], in [14] and in test [7]. The AC50 in test [6] was 0.0305 µM (active); in test [15] it was 3.99 µM (active); in test [7], 2.29 nM (active); in test [2], 17.1 µM (active); in test [3], 9.95 µM (active).

For the compound `CCCCC(CC)COP(=O)(O)OCC(CC)CCCC` (configuration not stated), the result in [14], in test [7], in [2] and in test [3] was inactive.

As for `CC(CCl)OP(=O)(OC(C)CCl)OC(C)CCl` (configuration not stated), the compound was called inactive in [14], in test [2], in [3] and in test [4]. Besides, the AC50 in test [11] is 23.8 µM (active); in test [12], 4.23 µM (active) and 14.6 µM (active).

Regarding `CCCCCCC(C)OC(=O)CCCCC(=O)OC(C)CCCCCC` (configuration not stated), the AC50 in [11] was 10.2 µM (active). Besides, the outcome in [15], in [2], in test [3] and in test [4] was inactive.
